Results reported in PubChem BioAssay (NCATS).
Inconclusive results are not listed. Active and inactive are the calls of the source. The call rests on the fitted dose curve; in most records, active means well fitted inhibition curve with a large enough effect; inconclusive means small, poorly fitted or top-dose-only effect; inactive means flat fitted curve, though single readings scatter.

Molecular target: Lysine-specific demethylase 5B (Homo sapiens) (UniProt Q9UGL1)
Test: Optimization screen for KDM5B Histone Demethylases FDH coupled qHTS against the LOPAC library (AID 1347166)
Conditions: KDM5B demethylation, FDH-coupled NADH fluorescence (FDH is formaldehyde dehydrogenase); series mostly up to 57.5 µM
Text: Assay Submitter (PI): Qin Yan, Ph.D. (Yale University) and Xiaodong Cheng, Ph.D. (MD Anderson)
This project was funded as part of the NCI NEXT Program and Chemical Biology Consortium (CBC)
The histone demethylases, KDM5A and KDM5B catalyze the demethylation of lysine 4 on histone H3 (H3K4me3/2). They
are overexpressed in a variety of cancers and have been implicated in cancer cell growth, metastasis, drug resistance, and tumor growth. KDM5A is amplified and overexpressed in breast and gastric cancer; and is translocated in leukemia. While KDM5B is highly expressed in human mammary tumors and breast cancer cell lines, but not in normal adult breast tissue. Moreover, knockdown of KDM5B leads to upregulation of tumor suppressor genes, including BRCA1. The goal of this project is to employ qHTS to identify selective small molecule inhibitors of KDM5A/B demethylase activity to better understand the role of KDM5 in cancer and to develop novel therapies.
We employed an FDH-coupled assay previously reported by Sakurai et al. to monitor in vitro KDM5 demethylase activity. Compounds showing dose response inhibition are re-acquired, validated, and tested for non-specific interference with the formaldehyde dehydrogenase (FDH) counterscreen. True inhibitors are validated using an AlphaLisa secondary screen, which employs an H3K4(me2-1)-specific antibody to monitor demethylation of a biotin-tagged H3K4(me3) peptide substrate. Inhibitors are profiled against KDM4A and KDM6A AlphaLisa counterscreens to determine level of demethylase specificity; and against the TruHits counterscreen to eliminate non-specific inhibitory activity on the AlphaLISA detection method. Selective inhibitors identified from the primary and secondary screening are tested in cells using immunofluorescence to monitor global H3K4 tri-methylation as a measure of KDM5A/B inhibition. This assay is run against the NCGC Lopac collection of about 1,200 compounds to evaluate its amenability to quantitative High Throughput Screening (qHTS) platform.
Early Translation Branch (ETB)
National Center for Advancing Translational Sciences (NCATS), Rockville, MD
National Institute of Health (NIH), Bethesda, Maryland
[1] Sakurai, M et al. A miniaturized screen for inhibitors of Jumonji histone demethylases. Mol Biosyst. 2010 Feb;6(2):357-64. doi: 10.1039/b912993f. Epub 2009 Oct 8.
1536-well Black, solid bottom, medium binding assay plate is purchased from Greiner Bio-one. The enzymes (KDM5B) and substrate (H3K4me3/2) are provided by the principal investigators. The buffer for this assay is composed of 50mM HEPES at pH 7.5 with 0.01% Tween-20.
FDH coupled qHTS protocol:
Three microliter enzyme mix (buffer + 200nM KDM5BDeltaAP final concentration) is dispensed into the assay plate using the BioRAPTR Flying Reagent Dispenser (FRD; Beckton-Dickenson). Compound (at various final concentration) and control solution is pin transferred to the assay plate using the Kalypsys 1536-pin tool apparatus. The assay plate is incubated for 10 min at room temperature followed by addition of 1uL substrate mix (buffer + 100uM ascorbic acid, 50uM ferrous ammonium sulfate, 12.5uM H3K4Me3, 25uM a-ketoglutarate, 0.25 mM NAD+, 0.25 U/mL formaldehyde dehydrogenase using the FRD yielding a total reaction volume of 4 uL. Initial fluorescence (Read1) is detected using the PerkinElmer ViewLux plate reader equipped with 340 nm excitation and 450 nm emission filters. The final fluorescence (Read2) signal is obtained after 30 min of room temperature incubation. Delta RFU is calculated (Read2 - Read1) and is used to generated dose response curves

Lysine-specific demethylase 5B (Homo sapiens), sequence (Q9UGL1 whole entry, looked up): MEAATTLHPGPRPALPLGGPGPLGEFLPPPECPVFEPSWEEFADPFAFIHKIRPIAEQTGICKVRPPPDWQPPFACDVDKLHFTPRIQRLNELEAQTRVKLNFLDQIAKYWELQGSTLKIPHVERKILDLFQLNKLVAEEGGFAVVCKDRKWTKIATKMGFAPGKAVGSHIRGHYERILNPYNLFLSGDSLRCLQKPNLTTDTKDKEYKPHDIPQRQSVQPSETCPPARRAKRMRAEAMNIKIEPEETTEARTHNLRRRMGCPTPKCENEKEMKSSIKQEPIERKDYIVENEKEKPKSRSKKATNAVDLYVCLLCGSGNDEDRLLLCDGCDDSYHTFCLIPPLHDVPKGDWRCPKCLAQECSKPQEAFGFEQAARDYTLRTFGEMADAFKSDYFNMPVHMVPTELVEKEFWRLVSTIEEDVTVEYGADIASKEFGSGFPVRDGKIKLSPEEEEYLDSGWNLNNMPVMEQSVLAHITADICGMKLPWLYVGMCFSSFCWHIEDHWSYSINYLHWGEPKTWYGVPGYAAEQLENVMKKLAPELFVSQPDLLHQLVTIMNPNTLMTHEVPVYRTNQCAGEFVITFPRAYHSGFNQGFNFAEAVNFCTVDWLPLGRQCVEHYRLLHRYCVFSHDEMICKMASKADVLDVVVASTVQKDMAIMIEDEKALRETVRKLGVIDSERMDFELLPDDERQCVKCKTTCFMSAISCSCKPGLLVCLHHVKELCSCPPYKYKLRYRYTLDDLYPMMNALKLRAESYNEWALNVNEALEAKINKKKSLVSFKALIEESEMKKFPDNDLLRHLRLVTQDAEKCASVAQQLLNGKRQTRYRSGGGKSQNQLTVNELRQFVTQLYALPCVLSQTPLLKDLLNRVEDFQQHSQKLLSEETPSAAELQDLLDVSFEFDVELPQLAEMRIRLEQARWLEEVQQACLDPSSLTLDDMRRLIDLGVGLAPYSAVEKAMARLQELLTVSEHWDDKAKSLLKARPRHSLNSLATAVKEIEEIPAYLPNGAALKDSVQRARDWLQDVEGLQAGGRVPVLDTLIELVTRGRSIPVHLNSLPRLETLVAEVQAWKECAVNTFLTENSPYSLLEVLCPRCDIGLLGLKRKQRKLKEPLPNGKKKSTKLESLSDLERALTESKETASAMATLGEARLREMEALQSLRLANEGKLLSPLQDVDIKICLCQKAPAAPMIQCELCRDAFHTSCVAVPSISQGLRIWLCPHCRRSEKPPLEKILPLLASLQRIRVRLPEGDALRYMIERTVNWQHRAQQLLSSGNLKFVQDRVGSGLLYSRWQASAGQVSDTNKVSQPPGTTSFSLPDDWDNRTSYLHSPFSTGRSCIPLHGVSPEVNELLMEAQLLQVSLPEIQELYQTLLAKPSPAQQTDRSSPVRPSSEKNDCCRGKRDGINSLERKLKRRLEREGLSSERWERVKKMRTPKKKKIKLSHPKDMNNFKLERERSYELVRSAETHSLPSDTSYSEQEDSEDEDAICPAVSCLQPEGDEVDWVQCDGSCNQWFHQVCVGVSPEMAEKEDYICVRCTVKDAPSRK

Structure (SMILES)	outcome
Nc1nc(N)c(N=O)c(OCC2CCCCC2)n1	inactive
NCCCCNCCCN	inactive
Cc1cccc(C#Cc2ccccc2)n1	inactive
CC(=O)O[C@H]1C(=O)[C@@]2(C)C([C@H](OC(=O)c3ccccc3)[C@]3(O)C[C@H](OC(=O)[C@H](O)[C@@H](NC(=O)c4ccccc4)c4ccccc4)C(C)=C1C3(C)C)[C@]1(OC(C)=O)CO[C@@H]1C[C@@H]2O (stereo partly specified)	inactive
Nc1nc(OCc2ccccc2)c2[nH]cnc2n1	inactive
COc1ccc2cc([C@H](C)C(=O)O)ccc2c1	inactive
CC(=O)N1CCN(c2ccc(OC[C@H]3CO[C@](Cn4ccnc4)(c4ccc(Cl)cc4Cl)O3)cc2)CC1	inactive
COc1ccccc1N1CCN(CCN(C(=O)C2CCCCC2)c2ccccn2)CC1	inactive
C[C@@H](N)C1CCC(C(=O)Nc2ccncc2)CC1 (stereo partly specified)	inactive
Cc1c(OCC(F)(F)F)ccnc1CS(=O)c1nc2ccccc2[nH]1 (stereo unspecified)	inactive
CC1(C)NC(=O)N(c2ccc([N+](=O)[O-])c(C(F)(F)F)c2)C1=O	inactive
O=C(O)c1cccnc1Nc1cccc(C(F)(F)F)c1	inactive
CN(C)CCCC1(c2ccc(F)cc2)OCc2cc(C#N)ccc21 (stereo unspecified)	inactive
Nc1ccn([C@@H]2O[C@H](CO)[C@@H](O)C2O)c(=O)n1 (stereo partly specified)	inactive
O=C1c2ccccc2-c2n[nH]c3cccc1c23	inactive
O=Nc1c(-c2c(O)[nH]c3cc(Br)ccc23)[nH]c2ccccc12	inactive
Cc1cc(O)c2c(c1)C(=O)c1cc(O)cc(O)c1C2=O	inactive
OC(CN1CCN(c2cccc(Cl)c2)CC1)C(c1ccccc1)c1ccccc1 (stereo unspecified)	inactive
CC(C)c1ccc2c(c1)c(SC(C)(C)C)c(CC(C)(C)C(=O)O)n2Cc1ccc(Cl)cc1	inactive
O=C(c1ccccc1)c1ccc2n1CCC2C(=O)O (stereo unspecified)	inactive
CC1(C)C(=O)N(CCN2CCC(C(=O)c3ccc(F)cc3)CC2)c2ccccc21	inactive
